In PubChem BioAssay AID2284323 (EPA ToxCast):
Active and inactive are the calls of the source. The calls were made as follows: active = hit-call score of the fitted dose curve at least 0.9, where 1 is the maximum; inactive = score below 0.9.

Each compound was assayed on NCBI gene 447152 (assay: CCTE_GLTED_xIYD: CCTE's Xenopus Iodotyrosine Deiodinase (xIYD) Inhibition Assay, Great Lakes Toxicology and Ecology Division (GLTED) Lab).
Experimental: CCTE_GLTED_xIYD is a cell-free, single-readout assay that uses Xenopus (frog) iodotyrosine deiodinase (xIYD) enzyme from liver microsomes. Assay is based on iodide release measured by the Sandell-Kolthoff method and is run in 96-well plate format with assay plates run in triplicate (n=3) with measurements taken at 3 hours after chemical dosing. Platewise-normalization was used based on positive control (3-Nitro-L-tyrosine, MNT) and negative/solvent controls (DMSO, NaOH).CCTE_GLTED_xIYD is the assay component measured from the CCTE_GLTED_xIYD assay. It measures substrate involved in regulation of catalytic activity using spectrophotometry. The assay measures the deiodination activity of Xenopus (frog) IYD on the substrate monoiodotyrosine (MIT). After 3h incubation of substrate, enzyme, and test chemical, the components are applied to a 96-well Dowex column. Free iodide is not retained by the column and is separated from interfering assay components. The free iodide is measured by the Sandell-Kolthoff reaction in which the rate of reduction of cerium (Ce+4 to Ce+3) by arsenic (As+3 to As+5) is increased by the presence of iodide. This is observed as the loss of yellow color in the reaction and the quantified by the change in absorbance at 420 nm. The change in reaction rate is proportional to the amount of iodide present.Data from the assay component CCTE_GLTED_xIYD was analyzed at the assay endpoint CCTE_GLTED_xIYD in the positive analysis fitting direction relative to DMSO as the negative control and baseline of activity. Using a type of enzyme reporter, loss-of-signal activity can be used to understand iodotyrosine deiodinase activity. To generalize the intended target to other relatable targets, this assay endpoint is annotated to the 'dehalogenase' intended target family, where the subfamily is 'iodotyrosine deiodinase'.
Human transthyretin (TTR) assay, developed at Great Lakes Toxicology and Ecology Division (GLTED) within the EPA's Center for Computational Toxicology and Exposure (CCTE), is designed to test the chemicals' ability to displace T4 from the TTR protein. TTR (0.125uM) is incubated in presence of test chemical for 2 hours during which disrupting chemicals displace ANSA from the TTR protein. Results read fluorescence at 380 excitation and 475 emission.

Question: `O=C(O)C(F)(F)C(F)(F)C(F)(F)C(F)(F)C(F)(F)C(F)(F)C(F)(F)C(F)(F)C(F)(F)C(F)F` was tested. Which AC50 did it give?
Answer: Its AC50 is 64.2 µM (active).

Question: With `N[C@@H](Cc1ccc(O)c([N+](=O)[O-])c1)C(=O)O` as the compound, how does the AC50 read?
Answer: The AC50 was 0.113 µM (active).

Question: How did the AC50 turn out when `O=S(=O)(O)C(F)(F)C(F)(F)C(F)(F)C(F)(F)C(F)(F)C(F)(F)C(F)(F)F` was run?
Answer: The AC50 was 19.8 µM (active).

Question: Which AC50 does the source give for `O=C(O)C(F)(F)OC(F)(F)C(F)(F)OC(F)(F)C(F)(F)OC(F)(F)C(F)(F)C(F)(F)C(F)(F)F` here?
Answer: The AC50 was 93.8 µM (active).

Question: Which outcome does the source give for `O=S(=O)(Cl)C(F)(F)C(F)(F)C(F)(F)C(F)(F)C(F)(F)C(F)(F)C(F)(F)C(F)(F)F` here?
Answer: The outcome was “inactive”.

Question: `O=C(O)CCC(F)(F)C(F)(F)C(F)(F)C(F)(F)C(F)(F)C(F)(F)C(F)(F)F` was tested. Which outcome did it give?
Answer: The outcome was “inactive”.

Question: How did the AC50 turn out when `O=C(O)C(F)(F)C(F)(F)C(F)(F)C(F)(F)C(F)(F)C(F)(F)C(F)(F)C(F)(F)Cl` was run?
Answer: The AC50 was 38.9 µM (active).

Question: `O=P(O)(O)CCC(F)(F)C(F)(F)C(F)(F)C(F)(F)C(F)(F)C(F)(F)C(F)(F)C(F)(F)F` was tested. Which AC50 did it give?
Answer: Its AC50 is 65.4 µM (active).

Question: `O=C(Cl)C(F)(F)C(F)(F)C(F)(F)C(F)(F)C(F)(F)C(F)(F)C(F)(F)C(F)(F)F` was tested. Which outcome did it give?
Answer: Its outcome is “inactive”.
